In PubChem BioAssay (NCATS) one finds Potency data, which are given here for 25 molecules.

Records with an inconclusive call do not appear. Where a call stands in place of a potency, no number is given. Active and inactive are the calls of the source. The call rests on the fitted dose curve; in most records, active means well fitted inhibition curve with a large enough effect; inconclusive means small, poorly fitted or top-dose-only effect; inactive means no such curve, though single readings can be large or run the other way.

For the experiment, the target named is Retinaldehyde dehydrogenase 3 (Homo sapiens) (UniProt P47895). Description: qHTS for Inhibitors of the Aldehyde Dehydrogenase Family (ALDH1A3) Primary screen (AID 2061315). Conditions: ALDH inhibition qHTS; series mostly up to 56 µM. On the technique in general: In qHTS, concentration-response curves come from the screen itself.
Turning to `COc1ccc(C(=O)Nc2nnc(-c3ccco3)o2)cc1OC`, the Potency entry was “inactive”. Take `CC(C)CN1CCN(C(=O)COC(=O)c2ccc(S(C)(=O)=O)c([N+](=O)[O-])c2)CC1`: the Potency entry is “inactive”.

On to `Cn1cc2ccc(-c3ccc4ncnc(NCc5cccs5)c4c3)cc2n1`, for which the Potency entry is “inactive”. Regarding `O=S(=O)(Nc1nccs1)c1ccc(NCc2ccccc2O)cc1`, the Potency entry is “inactive”.

Consider `Cc1ccc(C)c(OCCn2c(CCNC(=O)C3CCCCC3)nc3ccccc32)c1`, for which the Potency entry was “inactive”.

As for `CC1=C(C(=O)Nc2nc3ccccc3s2)C(c2nn(C)cc2Cl)N=C(Nc2nc3ccccc3o2)N1` (stereo not given), the Potency entry was “inactive”. For the molecule `O=C(NCCCCN1CCN(c2cccc(Cl)c2Cl)CC1)c1cc2ccccc2s1`, the Potency result is “inactive”. As to `CCCc1cc(F)c(S(=O)(=O)N2CCN(S(=O)(=O)c3ccc4c(c3)OCCO4)CC2)cc1F`, the Potency result was “inactive”. Turning to `CC(C)(N)C(=O)Nc1ccc(Cl)cc1C(=O)c1ccc[nH]1`, the Potency result was “inactive”. Take `NC(=O)c1ccc(Cc2c(-c3cccc(-c4ccccc4)c3)[nH]n(-c3nc(C(=O)O)cs3)c2=O)cc1`: the Potency entry is “inactive”. For the molecule `O=C(NC1CCCc2c1cnn2-c1ccc(F)cc1F)c1ccn[nH]1` (stereo not given), the Potency result was “inactive”. Take `C=C(C)C(=O)OC1[C@@H]2C(=C)C(=O)O[C@@H]2C[C@@H](C)[C@@H]2C=CC(=O)[C@@]12C` (stereo not given in full): the Potency entry is “inactive”. As to `Cc1ccc(NS(=O)(=O)c2cc3c(cc2NCC(C)(C)O)NC(=O)CC3)cc1C`, the Potency result is “inactive”.

As to `CC(=O)Nc1sc2c(c1-c1ccc3nsnc3c1)CCNC2`, the Potency result was “inactive”. As to `CNc1nnc(-c2cccc3ccccc23)o1`, the Potency entry is “inactive”. For the molecule `COc1ccc(NC(=O)CSc2nnc(-c3cccc(S(=O)(=O)N4CCCC4)c3)n2-c2ccccc2)cc1`, the Potency entry is “inactive”.

Consider `C=C1C(=O)O[C@@H]2/C=C(\CO)CC/C=C(\CO)[C@H](OC(C)=O)C(OC(=O)C(C)CC)C12` (stereo not given in full), for which the Potency result was “inactive”. Regarding `O=C(O)c1ccc2c(c1)C(=O)N([C@@H](C(=O)O)C(c1ccccc1)c1ccccc1)C2=O`, the Potency entry was “inactive”. With `CCCCNc1nc(C)nc2c1nc(C)n2CCC`, the Potency entry is “inactive”. The result for `C=C1CCC[C@]2(C)C[C@]3(O)OC(=O)C(C)=C3C[C@@H]12` reads “inactive”; that for `CC(C)(C)OC(=O)CC(=O)NNC(=O)c1nc2ccccc2[nH]1`, “inactive”; that for `COc1ccc(OCc2nnc3n2N=C(c2ccccc2)CS3)cc1`, “inactive”. As for `O=C(Nc1ccc(-c2nc3ccccc3[nH]2)cc1)c1ccc2cc[nH]c2c1`, the entry is “inactive”; as for `Cc1ccccc1OC1=NS(=O)(=O)c2ccccc21`, “inactive”. Turning to `CCCc1c(C(C)C)nc(C(C)C)c([C@@H](C)O)c1-c1ccc(F)cc1O`, the Potency result is “inactive”.
